Bioassay records (PubChem)
The list is not random: actives were taken first. Their share in the collection is about 4.9%.
NLRP3 yeast inh = NALP3 inflammasome inhibitors in reconstituted yeast, primary screen, luminescence, uHTS. Yeast reconstituted NLRP3/ASC/caspase-1, beta-gal luminescence, 24 h. inhibition, % at 10 µM. 330,000 compounds, 0.39% hits. AID 2825, 2010;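 active = inhibition of 50% or more; inactive = inhibition below 50%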;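 note: plate controls were induced DMSO wells for no effect and uninduced yeast grown without galactose for full effect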
tim23-1 inh = growth inhibitors of tim23-1 mutant yeast, primary screen, luminescence, uHTS; inhibition, % at 20 µM; S. cerevisiae tim23-1 growth, BacTiter-Glo luminescence, 24 h; 330,000 compounds, 1.3% hits;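 active = growth inhibition of the mutant yeast at or above 50%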;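 note: temperature-sensitive mutant grown at 25 °C; plate controls were DMSO-treated mutant yeast for no effect and medium wells lacking yeast for full effect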
SKKanGAS inh = S. pyogenes SKKanGAS growth inhibitors in kanamycin, primary screen, streptokinase expression inhibitor project, SKKanGAS strain, BacTiter-Glo luminescence; 6 h; inhibition, % at 7.5 µM; 300,000 compounds, 1.3% hits; AID 1662, 2009;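 active = mean replicate score, as percent of positive control median, at least 50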;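 note: strain carries kanamycin resistance gene driven by streptokinase promoter and grows in 40 µg/ml kanamycin; loss of luminescence reflects streptokinase promoter inhibition or plain growth inhibition; 0% = median of DMSO wells and 100% = positive control at its reference dose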
NALP1 inh = NALP1 inflammasome inhibitors in reconstituted yeast, colorimetric, S. cerevisiae, triplicate retest; S. cerevisiae NALP1/ASC/caspase-1 growth, X-gal OD620, 72 h; inhibition, % at 10 µM; 280,000 compounds, 0.61% hits; in the data active = inhibition mostly above about 24%, no sharp cut-off; inactive = mostly below about 32%
TIM10 inh = growth inhibitors of isogenic TIM10 control yeast, primary screen, counter-screen for tim10-1 yeast inhibitor project, luminescence, uHTS; S. cerevisiae TIM10 strain growth, BacTiter-Glo luminescence, 24 h; inhibition, % at 10 µM; 330,000 compounds, 1.4% hits; AID 463195, 2010;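 active = inhibition of 40% or more at the single tested concentration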;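 note: wild-type TIM10 isogenic control strain grown at permissive 25 °C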
tim10-1 inh = growth inhibitors of tim10-1 mutant yeast, primary screen, luminescence, uHTS; S. cerevisiae tim10-1 ts strain growth, BacTiter-Glo, 24 h; inhibition, % at 20 µM; 330,000 compounds, 2.2% hits; AID 463190, 2010;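 active = inhibition of at least 40%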;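 note: mutant grown at 25 °C; 0% = DMSO wells with yeast and 100% = wells holding no yeast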
tim10-1 confirm = growth inhibitors of tim10-1 mutant yeast, confirmation, single concentration, luminescence, S. cerevisiae; shares compounds with tim10-1 inh; S. cerevisiae tim10-1 ts strain growth, BacTiter-Glo, 24 h; inhibition, % at 20 µM; 7,400 compounds, 56% hits; AID 463213, 2010;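 active = inhibition of yeast growth at or above a set limit in either of two repeat tests at 20 µM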;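 note: tim10-1 mutant grown at permissive 25 °C to find synthetic lethal compounds; 0% = DMSO yeast wells and 100% = medium wells without yeast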
Numbers without * were called inactive; nt = not tested or not shown.

SMILES | NLRP3 yeast inh | tim23-1 inh | SKKanGAS inh | NALP1 inh | TIM10 inh | tim10-1 inh | tim10-1 confirm
NC(=S)n1[nH]c(-c2ccc([N+](=O)[O-])cc2)c(N=Nc2cccc(Cl)c2)c1=O | 39.7 | 46.2 | 22.0 | -17.2 | 36.0 | 41.4* | 42.9*
CCC(c1nnc(SCC(=O)Nc2nnc(-c3ccccc3)o2)o1)N(C)C (stereo not given) | 15.9 | 4.8 | 0.5 | 3.2 | -7.2 | -2.8 | nt
CCCc1[nH]c2ccc(C#N)cc2c1CCC | 40.9 | 13.8 | 39.2 | 35.2 | 4.1 | 52.7* | 33.2*
Cc1ccc(S(=O)(=O)n2nc(OC(=O)c3ccco3)cc2N)cc1 | -7.6 | 34.0 | 0.0 | nt | 6.1 | 42.2* | 26.9
O=C(NNC(=S)Nc1cccc(C(F)(F)F)c1)c1cccc(Cl)c1 | 11.7 | 41.4 | -2.8 | 14.7 | 35.6 | 50.1* | 45.6*
COC(=O)[C@H](C)N(Cc1ccc(Cl)c(Cl)c1)S(=O)(=O)CCNC1CCCC1 | nt | 34.3 | nt | nt | 0.2 | 11.5 | nt
Cc1cc(C)n2cc(CSc3nc4ccccc4s3)nc2n1 | 1.4 | 16.0 | -6.7 | 27.8 | 12.8 | 26.1 | nt
Cc1ccc(CNC(=O)COc2cc(O)c3c(c2)OC(C)(C)CC3=O)cc1 | 20.7 | 30.0 | 4.0 | 21.1 | 8.0 | 44.0* | 3.3
COc1ccc(/C=N/n2c(=S)n(C)c3ccccc32)cc1OC | -7.0 | 41.4 | -5.2 | 11.6 | 37.0 | 42.6* | 30.4*
O=C1CC(Sc2cccs2)C(=O)N1c1ccccc1 (stereo not given) | 34.6 | 30.8 | -4.0 | 0.6 | 19.4 | 42.2* | 40.2*
COc1ccc(C2NC(=S)N(c3ccccc3)C(C)=C2C(=O)Nc2ccccc2)cc1 (stereo not given) | 19.2 | 11.8 | 3.6 | 21.2 | 6.4 | 25.0 | nt
COC(=O)c1ccc(CSc2ncnc3sc(C)c(C)c23)o1 | 32.2 | 10.8 | -1.1 | 5.6 | 29.1 | 45.7* | 37.0*
CCCc1cc(=O)[nH]c(SCC(=O)c2cc(C)n(C(C)COC)c2C)n1 (stereo not given) | -10.4 | 17.2 | 1.2 | nt | -0.9 | 6.7 | nt
COc1cc(/C=C/C(=O)OCC(=O)NC(=O)NC(C)C)ccc1O | -9.8 | 8.2 | 3.0 | 23.0 | -4.2 | 3.6 | nt
CCOC(=O)CN(C(=O)CSc1nnnn1C)c1ccccc1 | 20.8 | 8.5 | nt | nt | -8.9 | -5.1 | nt
c1ccc2c(c1)Cc1ccccc1O2 | 12.4 | 16.7 | nt | nt | 9.5 | 0.5 | nt
CCOc1ccc(-c2nc3n(c(=O)c2C#N)CCS3)cc1 | -8.3 | -15.0 | 23.1 | 8.3 | 22.0 | 31.4 | nt
COc1ccc(N2CC(C(=O)N3CCN(c4ccccc4OC)CC3)CC2=O)cc1 (stereo not given) | 12.6 | 8.1 | 2.1 | -8.5 | 5.3 | -4.2 | nt
O=C(NC1CCCCCC1)c1ccc(CS(=O)Cc2cccc(Cl)c2)o1 (stereo not given) | 6.4 | 13.6 | -0.7 | 8.7 | 2.9 | 22.6 | nt
COc1ccc(/C=C(\C#N)C(=O)N2COCC2(C)C)cc1 | 19.4 | 46.6 | -4.3 | 8.8 | 20.6 | 46.6* | 31.3*
Cc1c(C=O)c(C=O)c(C)n1Cc1ccccc1 | 11.0 | 39.0 | -4.1 | 37.2* | 16.8 | 42.0* | 21.0
Nc1ccc2oc(-c3cccc(Br)c3)nc2c1 | -14.9 | 36.8 | -4.6 | 14.1 | 36.6 | 59.6* | 49.7*
COc1ccc(-c2[nH]ncc2N=Nc2ccccc2)cc1 | 27.8 | 42.1 | 29.3 | 11.0 | -10.0 | 57.6* | 37.5*
COc1ccc(CNC(C)C23CC4CC(CC(C4)C2)C3)c(OC)c1OC (stereo not given) | 14.5 | 12.9 | 1.3 | -38.5 | -13.5 | 19.1 | nt
CNCCCOc1ccc(Cl)cc1C(C)(C)C | 19.1 | 20.7 | -13.2 | -2.6 | 22.3 | 40.7* | 15.8
SMILES | NLRP3 yeast inh | tim23-1 inh | SKKanGAS inh | NALP1 inh | TIM10 inh | tim10-1 inh | tim10-1 confirm
S=C(c1ccc(N2CCCC2)c(Br)c1)N1CCCCC1 | 24.6 | 28.9 | 7.7 | 7.9 | 17.7 | 44.6* | 21.0
COc1ccc(/C=N\NC(=O)c2ccccc2OC)cc1COc1ccccc1C | 14.8 | 16.1 | 11.8 | 21.0 | 7.5 | 11.5 | nt
Cc1nc(Oc2ccccc2)c2oc3ccccc3c2n1 | 0.1 | 5.7 | 4.0 | -0.6 | 12.6 | 42.2* | 24.1
COc1ccc(S(=O)(=O)Nc2cc3c4c(oc3c3ccccc23)CCCC4=O)cc1 | -5.2 | 13.1 | 30.8 | -20.0 | 13.0 | 16.5 | nt
COC(=O)C1=C(C)N(c2ccccc2)/C(=C/c2ccco2)C1=O | 19.7 | 28.2 | 6.9 | 23.9 | 22.0 | 3.9 | nt
CCCCN(CC)CCNC(=O)CN1C(=O)COc2ccc(S(=O)(=O)N3CCCC3)cc21 | -2.4 | 7.0 | 3.8 | 8.0 | -7.0 | 5.1 | nt
CCOP(=O)(OCC)C(Nc1ccccc1)c1ccccc1C(F)(F)F (stereo not given) | -17.6 | 37.0 | -0.6 | -2.8 | 30.4 | 16.1 | nt
COc1ccc(CN(C(=O)CN2C(=O)COc3ccccc32)C2CCCC2)c(OC)c1 | 6.2 | 39.8 | 1.0 | 10.1 | 22.9 | 40.1* | 15.4
O=C(NCc1ccccc1)c1ccc(-c2ccccc2F)o1 | 26.5 | 47.0 | 4.2 | 2.7 | 23.8 | 41.7* | 36.1*
COc1cc(-c2c(-c3ccsc3)sc3ccccc23)cc(OC)c1OC | 11.4 | 4.2 | nt | nt | 5.8 | 4.2 | nt
COC(=O)CCc1c(COC(C)=O)[nH]c(C(=O)OCc2ccccc2)c1C | 0.3 | 22.0 | 4.3 | -0.6 | 15.6 | -0.7 | nt
O=C1NC(Cc2ccccc2)c2nc3ccccc3c(=O)n2-c2ccc(Cl)cc21 (stereo not given) | 1.8 | 14.5 | nt | nt | 6.2 | 16.1 | nt
COc1ccc(OC)c(C(C)NC(=S)NC2CCCCC2)c1 (stereo not given) | 27.9 | 27.3 | -13.2 | -2.4 | 30.6 | 42.4* | 11.1
NS(=O)(=O)c1cccc(NC(=O)CCCC2CCCCC2)c1 | 9.5 | 6.7 | -6.3 | 2.7 | 11.5 | -2.9 | nt
CC(C)=C1C2CCC1C(C(=O)NCCc1ccccc1)C2C(=O)O (stereo not given) | 4.3 | 28.5 | -3.4 | 31.2 | 1.4 | 44.1* | 22.8
CCn1c(=O)c(C(=O)NCc2ccc(OC)cc2)c(O)c2ccccc21 | 6.2 | -18.5 | -8.2 | 6.7 | 3.9 | -3.7 | nt
COC(=O)c1sc2nc(C)c([N+](=O)[O-])c(C)c2c1N | 36.2 | 35.3 | -14.0 | 32.9 | 19.9 | 49.5* | 24.9
Cc1cccc(NC2=C(NCCO)C(=O)c3ccccc3C2=O)c1 | 7.4 | 33.6 | 14.3 | 15.5 | 5.1 | 41.5* | 32.2*
COc1cccc(N2C(=O)C(c3ccccc3)=C(c3nc4ccccc4s3)C2NC(C)=O)c1 (stereo not given) | 2.3 | 19.4 | 10.5 | 8.2 | 39.1 | 49.2* | 42.1*
CCOc1ccccc1N1CCN(C(=S)NCc2ccccc2)CC1 | 7.3 | 35.9 | -3.2 | -7.7 | 13.5 | 43.8* | 19.1
